Compound activity from PubChem.
A selection: hits, their analogues and other compounds. The true share with any hit is near 1.8%.
PP1 inh: blocks human PP1-alpha phosphatase, a PP5 counter-screen; 320,000 compounds, 0.9% hits; purified PP1alpha, OMFP fluorescence; AID 2235; inhibition, % at 6.7 µM;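 active means inhibition above the mean inhibition of all tested compounds plus 3 SD, computed separately for each screening campaign, cut at about 15% in these data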
Target sequence (P62136 whole entry, looked up): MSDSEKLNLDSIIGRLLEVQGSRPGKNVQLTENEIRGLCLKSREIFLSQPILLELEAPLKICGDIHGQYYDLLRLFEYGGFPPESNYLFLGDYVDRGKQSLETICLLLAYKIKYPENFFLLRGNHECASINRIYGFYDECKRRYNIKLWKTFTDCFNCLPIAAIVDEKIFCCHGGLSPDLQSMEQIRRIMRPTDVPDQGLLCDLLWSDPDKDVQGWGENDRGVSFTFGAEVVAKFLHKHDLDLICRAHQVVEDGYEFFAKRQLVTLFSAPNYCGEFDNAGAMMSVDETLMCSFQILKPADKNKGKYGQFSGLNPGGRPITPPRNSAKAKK
LYPLA2 inh: LYPLA2 (human) inhibition in PME1 counter-screen. O95372. recombinant LYPLA2, FP-Rh probe fluorescence polarization. inhibition, % at 5.9 µM. 320,000 compounds, 0.38% hits;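 active means inhibition above the screen-wide mean plus 3 SD, limit set per campaign, cut at about 26% in these data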
Target sequence (O95372 whole entry, looked up): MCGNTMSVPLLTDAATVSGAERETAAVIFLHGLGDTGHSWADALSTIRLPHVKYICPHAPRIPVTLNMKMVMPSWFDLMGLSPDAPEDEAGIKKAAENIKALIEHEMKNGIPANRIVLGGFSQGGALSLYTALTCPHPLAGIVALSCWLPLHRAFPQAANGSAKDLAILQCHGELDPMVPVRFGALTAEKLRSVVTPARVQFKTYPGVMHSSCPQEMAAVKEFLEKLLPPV
PME-1 inh: blocks human protein phosphatase methylesterase 1; Q9Y570; recombinant PME-1, FP-Rh probe fluorescence polarization; inhibition, % at 5.9 µM; 320,000 compounds, 0.53% hits;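 active means inhibition above the campaign mean of all compounds plus 3 SD, cut at about 26% in these data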;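 further: competitive labeling of PME-1 active site by serine hydrolase directed probe; inhibitors block probe labeling so polarization falls and inhibition rises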
LYPLA1 counter: counter-screen for PME1 inhibitors: inhibitors of human LYPLA1; O75608; recombinant LYPLA1, FP-Rh probe fluorescence polarization; inhibition, % at 5.9 µM; 320,000 compounds, 0.16% hits; AID 2174;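 active means inhibition above the mean of all tested compounds plus 3 SD, set per campaign, cut at about 14% in these data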;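 further: inhibitors block serine hydrolase probe labeling of LYPLA1 so polarization falls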
PP5 primary: PP5 (human) phosphatase inhibition | P53041 | purified PP5c, OMFP substrate fluorescence | inhibition, % at 6.7 µM | 320,000 compounds, 0.18% hits;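 active means inhibition above the campaign's mean inhibition across all tested compounds plus 3 SD, cut at about 9.5% in these data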
Fam108B counter: Fam108B inhibition, counter-screen for RBBP9 inhibitors; recombinant Fam108B, FP-Rh probe fluorescence polarization; inhibition, % at 9.51 µM; 300,000 compounds, 0.33% hits; AID 1947;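 active means inhibition above the screen mean inhibition plus 3 SD, computed separately per campaign, cut at about 18% in these data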;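 further: inhibitors lower polarization as less probe binds the enzyme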
Fam108b confirm: Fam108b (mouse) hydrolase inhibition, confirmation assay; recombinant Fam108b, FP-Rh probe fluorescence polarization; shares compounds with Fam108B counter; 930 compounds, 44% hits; inhibition, % at 9.51 µM; AID 1978;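 active means inhibition above a limit from the primary screen, the mean over all compounds plus 3 SD, cut at about 19% in these data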;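 further: inhibitors free the probe so polarization falls as inhibition rises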
Numbers stand for hits; i = inactive.

SMILES	PP1 inh	LYPLA2 inh	PME-1 inh	LYPLA1 counter	PP5 primary	Fam108B counter	others
Cc1cccc(N2C(=O)NC(=O)/C(=C/c3cc4c(cc3[N+](=O)[O-])OCO4)C2=O)c1	i	i	45	i	i	i
O=c1c2ccccc2nc(/C=C/c2ccc(O)c(O)c2)n1-c1ccccc1	i	i	27	i	i	i
N#Cc1ccccc1Cn1cc(C(=O)C2CC2)c2ccccc21	i	i	63	i	i	i
C=CCN1C(=O)NC(=O)/C(=C/c2ccoc2)C1=O	i	i	i	i	i	i
CC(C)NC(=O)c1ccc(N2CC3CC(C2)c2cccc(=O)n2C3)c([N+](=O)[O-])c1 (configuration not stated)	i	i	i	i	i	i
CC(C)CCOP(N)(=O)Oc1ccccc1Cl (configuration not stated)	i	i	30	i	i	i
CC(C)c1ccc(N2C(=O)NC(=O)/C(=C/C=C/c3ccco3)C2=O)cc1	17	i	i	i	i	i
CN(C)C1C(=O)C(C(N)=O)=C(O)C2(O)C(=O)C3=C(O)c4c(O)cccc4C(C)(O)C3CC12 (configuration not stated)	i	i	i	i	i	i
Cc1c2ccncc2c(C)c2c1[nH]c1ccccc12	31	i	i	i	i	i
O=c1c2cc(Br)ccc2[nH]c(=S)n1-c1ccccc1	i	i	i	i	i	i
CN(C)C1(c2nnnn2CCOC(=O)Nc2ccc(Cl)cc2)CCCCC1	i	i	37	i	i	i
O=c1c2ccccc2nc(/C=C/c2ccccc2)n1-c1ccc(O)cc1	i	i	i	i	i	i
CCCCn1c(NC(=O)c2ccc(Br)o2)c(C(=O)OCC)c2nc3ccccc3nc21	i	89	34	81	13	59
O=P(Oc1ccccc1)(Oc1ccccc1)C(Nc1ccccc1)c1ccccc1 (configuration not stated)	i	i	i	i	i	i
CN(C)C(=O)Oc1ccc2oc(=O)cc(-c3cc4ccccc4o3)c2c1	i	i	i	i	i	i
O=C1NC(=O)N(Cc2ccco2)C(=O)/C1=C/c1cccn1CCOc1ccccc1Cl	i	i	51	i	i	i
CCC(=O)c1cn(Cc2ccccc2C#N)c2ccccc12	i	i	35	i	i	i
CCN1C[C@]2(C)CC[C@H](OC)[C@]34C2[C@H](OC(C)=O)[C@@]2(OCO[C@@]25C[C@H](OC)[C@H]2C[C@]3(O)C5[C@H]2OC)[C@@H]14	i	i	i	i	i	i
COc1cc(/C=C/c2nc3ccccc3c(=O)n2-c2cccc(O)c2)ccc1O	i	i	36	i	i	i
COc1ccc(OC)c(N2C(=O)NC(=O)/C(=C\c3ccc([N+](=O)[O-])s3)C2=O)c1	i	i	i	i	i	44	Fam108b confirm=i
O=C(COc1ccc2ccc(=O)oc2c1)N1CCC(C(=O)O)(c2ccccc2)CC1	i	i	i	i	i	i
Cc1ccc(OP(=O)(NC(C)c2ccccc2)Oc2ccc(C)cc2)cc1 (configuration not stated)	i	i	i	i	i	i
CN(C)[C@@H]1C(=O)C(C(N)=O)=C(O)[C@@]2(O)C(=O)C3=C(O)c4c(O)cccc4[C@@](C)(O)[C@H]3C[C@@H]12	29	i	i	i	i	52	Fam108b confirm=55
CC(C)CCOP(N)(=O)Oc1ccccc1 (configuration not stated)	i	i	i	i	i	i
N/C(=N\N=C/c1ccc(-c2ccc(O)c(C(=O)O)c2)o1)N[N+](=O)[O-]	i	i	i	i	i	19	Fam108b confirm=24
SMILES	PP1 inh	LYPLA2 inh	PME-1 inh	LYPLA1 counter	PP5 primary	Fam108B counter	others
O=P(Oc1ccccc1)(Oc1ccccc1)C(O)c1ccccc1 (configuration not stated)	i	i	46	i	i	i
CC(=NCCCN1CCOCC1)c1c(O)[nH]c(=O)[nH]c1=O	i	i	i	i	i	i
COC(=O)N(C)c1ccc(C(O)(C(=O)OC)C(F)(F)F)cc1 (configuration not stated)	i	i	i	i	i	i
O=c1c2ccccc2[nH]c(=S)n1-c1ccc(Br)cc1	20	i	i	i	i	i
COc1ccc(/C=N/N=C(/N)N[N+](=O)[O-])c(OC)c1	i	i	i	i	i	i
CCCCn1c(C)c(C(=O)OCC)c2c(CN3CCCC3)c(O)ccc21	i	i	27	i	i	46	Fam108b confirm=i
OC(c1ccncc1)(c1ccc(F)cc1)c1ccc(F)cc1	i	i	i	i	i	i
Cc1ccc2c(c1Cl)NC(C(=O)O)C1CC(Sc3ccccc3[N+](=O)[O-])C(Cl)C21 (configuration not stated)	i	i	i	i	i	27	Fam108b confirm=i
CCCCn1c(O)c(/C(C)=N/NC(=O)Nc2ccccc2)c(=O)[nH]c1=O	i	i	i	i	i	i
O=C1NC(=O)N(c2ccccc2)C(=O)/C1=C\c1ccc([N+](=O)[O-])s1	i	i	i	i	i	19	Fam108b confirm=i
CN1C(=O)NC(=O)/C(=C/c2ccc([N+](=O)[O-])s2)C1=O	i	i	i	i	i	i
Cc1ccc(N2C(=O)NC(=O)/C(=C/C=C/c3ccco3)C2=O)cc1	i	i	i	i	i	i
CN(C)C1(c2nnnn2-c2ccc(Cl)cc2)CCCCC1	i	i	i	i	i	i
CC1(C)CC(=O)C2=C(C1)NC(=O)C21C(C(=O)OC(C)(C)C)=C(N)Oc2ccc(Br)cc21 (configuration not stated)	i	i	i	i	i	i
CN[C@H]1C[C@H]2O[C@@](C)([C@H]1OC)n1c3ccccc3c3c4c(c5c6ccccc6n2c5c31)C(=O)NC4	i	i	52	i	i	48
Cc1ccc(C(O)P(=O)(Oc2ccccc2)Oc2ccccc2)cc1 (configuration not stated)	i	i	38	i	i	i
C/C(=C/C=C/[C@@H](C)C(=O)O)[C@H]1CN[C@H](C(=O)O)[C@H]1CC(=O)O	i	i	i	i	i	i
CCCCn1c(NS(=O)(=O)c2ccccc2)c(C(=O)OCC)c2nc3ccccc3nc21	i	i	i	i	i	i
NP(=O)(OCCCc1ccccc1)Oc1ccccc1Cl (configuration not stated)	i	i	59	i	i	i
